According to PubChem BioAssay AID651820 (National Center for Advancing Translational Sciences (NCATS), 2012):
The campaign covered roughly 340,000 compounds. About 12,000 (3.5%) were called active. Not shown: some 18% with an inconclusive outcome. Shown is part of a subset that was picked to be rich in actives. Unmarked numbers belong to inactive results. Calls come from the whole dose curve; as a rule, active = well fitted inhibition curve with a large enough effect; inconclusive = small, poorly fitted or top-dose-only effect, or another doubt; inactive = no such curve, though single readings can be large or run the other way.

Test: qHTS Assay for Inhibitors of Hepatitis C Virus (HCV)
Conditions: Huh7.5.1 HCVcc-Cre infection, luciferase reporter, 44 h; series mostly up to 41.8 µM; activity change, negative = inhibition: at the top concentration
Summary of the method: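 Compounds are dispensed onto cells plated 4 h earlier at 1,000 per well, with HCVcc-Cre virus (about 0.5 moi) added next. Following 44 h of culture, luminescent signal is measured for 15 sec after 15 min with substrate at room temperature.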
% is set by controls: 0 for no effect and ±100 for the full control effect; potency is the fitted concentration of half-maximal effect.

SMILES	activity change, negative = inhibition	Potency
COc1cccc(NC(=S)N(CCc2c(C)[nH]c3ccccc23)Cc2ccco2)c1		25.1 µM (active)
O=C(O)c1ccc(Cn2c(=S)[nH]c3cc(Cl)ccc3c2=O)cc1	5.79%	
CCCCn1c(SCc2ncc(-c3ccccc3)o2)nc2cc(S(N)(=O)=O)ccc21		6.31 µM (active)
Cc1ccc(Cn2c(NC(=O)c3ccco3)nc3ccccc32)cc1	-3.39%	
Cc1ccc(C(=O)N/C(=C/c2ccc(-c3cccc([N+](=O)[O-])c3)o2)C(=O)NCCCN(C)C)cc1		11.2 µM (active)
CCOC(=O)C1=CN(Cc2ccc(Br)cc2)S(=O)(=O)NC1C (stereo not given)	-13.7%	
CCOC(=O)c1cc2c(=O)n3ccccc3nc2n(CC(C)C)c1=NC(=O)c1c(-c2c(F)cccc2Cl)noc1C		10 µM (active)
O=c1c2ccccc2nc2n1C(CSc1ccc(Cl)cc1)CN2 (stereo not given)	-18.2%	
N#Cc1c(-c2ccccc2)nc(SCc2cccc(C(F)(F)F)c2)[nH]c1=O	-2.24%	
COc1ccccc1C(=O)OCC(=O)Nc1cccc(S(=O)(=O)NC2=NCCCCC2)c1	2.1%	
Cc1ccc(SCC(=O)c2cc(C)c(OC(=S)N(C)C)c(C)c2)cc1		11.2 µM (active)
O=C(O)CSCC(=O)Nc1cccc(C(F)(F)F)c1	5.73%	
O=C(NCCS(=O)(=O)N1CCN(c2ccccc2)CC1)c1ccco1	5.8% [at 8.37 µM]	
CCCCn1c(N)c(N(CCC(C)C)C(=O)CC2OC(=O)c3ccccc32)c(=O)[nH]c1=O (stereo not given)	17.9%	
COc1ccc(C(=O)OCC(=O)N2CC(=O)Nc3ccccc32)cc1Br	11.8%	
C#CCOCCOCCOCCNc1nc(N2CCN(C(=O)[C@H](CO)n3cc([C@@H](N)C(C)C)nn3)CC2)nc(N2CCN(C(=O)[C@H](CCC(=O)O)n3cc([C@@H](N)[C@H](C)CC)nn3)CC2)n1	-8.15%	
COC(=O)c1ccc(-c2c(-c3ccccc3)ncc3cc(OC)c(OC)cc23)cc1	-3.02%	
CCNC(=O)c1c(O)c2cccc3c2n(c1=O)CC3	11.3%	
Cc1cc(Br)ccc1NC(=O)c1sc2ncn(CC(=O)N3CCN(c4ccccn4)CC3)c(=O)c2c1C	9.26%	
N/C(=N\OC(=O)CCc1ccccc1)c1cccnc1	-0.933%	
COc1ccc(-c2ccc(Nc3ccc(S(=O)(=O)N4CCCC4)cc3)nn2)cc1OC		12.6 µM (active)
CCNS(=O)(=O)c1ccc(CCC(=O)N2CCN(c3cc(Cl)ccc3C)CC2)cc1		11.2 µM (active)

SMILES	activity change, negative = inhibition	Potency
COc1ccc(Br)cc1/C=N/Nc1ccc(S(=O)(=O)Nc2ccccc2C(=O)O)cc1[N+](=O)[O-]	-16%	
CCOc1ccc(Br)cc1CSC(=N)N		11.2 µM (active)
Cc1ccc(C)c(N2CCN(C(=O)CCc3nc(-c4cccc(C(F)(F)F)c4)no3)CC2)c1	2.72%	
Cc1cccc(CC2(O)C(=O)Nc3ccccc32)n1 (stereo not given)	4.09%	
COCCCn1c(SCC(=O)Nc2oc(C)c3c(C)n[nH]c(=O)c23)nc2sc3c(c2c1=O)CCC3	6.64%	
COc1ccccc1OCc1nc2ccccc2s1	13.9%	
O=C(NCCc1ccc(F)cc1)c1ccc2nccnc2c1	-8.35%	
C=CCC1(CC=C)CCCN1C(=O)c1cc(COc2ccc(-n3cncn3)cc2)on1		5.01 µM (active)
CC(=O)N1CCc2ccc(N)cc21	18%	
Cc1ccc(NC(=O)CSCC(=O)Nc2sccc2C#N)cc1	7.78%	
O=S(=O)(Nc1ccc(O)c2ccccc12)c1ccc(OC(F)(F)F)cc1	-0.296%	
Cc1ccc(CSc2ccc(S(=O)(=O)N3CCCCC3)cn2)cc1	-5.06%	
Cc1cc(C)c(C)c(S(=O)(=O)Nc2cccnc2)c1C	3.82%	
O=C(Nc1ccccc1)N1CCC(C(=O)N2CCN(Cc3ccccc3)CC2)CC1	8.63%	
c1ccc(Nc2nc(-c3ccncc3)cs2)nc1		11.2 µM (active)
Cc1ccc(NC(=O)Cn2cnc3c(OCc4ccccc4)ncnc32)cc1C	4.25%	
O=C(COC(=O)c1ccccn1)NNC(=O)c1ccc([N+](=O)[O-])cc1	-0.758%	
COC(=O)Cc1ccc(OCC(=O)NC2CCCC2)cc1	4.31%	
CC(OC(=O)C1CC(=O)N(Cc2ccccc2)C1)C(=O)Nc1ccccc1[N+](=O)[O-] (stereo not given)	4.16%	
CCCc1cc(=O)[nH]c(SCC(=O)Nc2ccc(S(=O)(=O)N3CCCC3)cc2)n1	-9.93%	
COc1ccc(-c2nc(N)ncc2-c2ccc(Cl)cc2)c(O)c1	-24.2%	
Cc1cn(C2CC(O)C(CO)O2)c(=O)n(CCCc2ccccc2)c1=O (stereo not given)	34.1%	

SMILES	activity change, negative = inhibition	Potency
COC(=O)c1cc(Oc2ccc(S(=O)(=O)N3CCOCC3)cc2[N+](=O)[O-])cc(C(=O)OC)c1	-16.3%	
O=c1[nH]c(SCc2cccc(F)c2)nc2ccccc12	-6.28%	
Cc1c(-c2cccc(Cl)c2)nc2ccccc2c1C(=O)OCC(=O)N(C)C1CCS(=O)(=O)C1 (stereo not given)		3.55 µM (active)
O=C(CCC(=O)c1cccs1)Nc1nc2ccccc2s1	-15%	
COc1ccc(CCNC(=O)COC(=O)C2CCCCC2)cc1	19.3%	
COc1ccc(-c2oc3ncnc(NCCCO)c3c2-c2ccc(OC)cc2)cc1		12.6 µM (active)
COc1ccc(CNc2nc3c(c(=O)[nH]c(=O)n3C)n2Cc2ccccc2)cc1	-2.18%	
O=C1C[C@@H]2c3c(cccc3CN1Cc1ccccc1)C[C@@H](O)[C@H]2O	9.7%	
CCN(CC)S(=O)(=O)c1ccc(N(C)Cc2cccc(OC)c2OC)nc1		3.98 µM (active)
CCOc1ccc(NC(=O)COc2ccc(C(=O)NC3CCCc4ccccc43)cc2OC)cc1 (stereo not given)	1.4e-06%	
CCCCNc1nc2c(c(=O)[nH]c(=O)n2C)n1CCOc1ccccc1	-4.32%	
Nc1ccc2nn(-c3ccc(Cl)cc3)nc2c1	-11.2%	
Cc1ccc(S(=O)(=O)NC(=O)Nc2nc(-c3ccc(F)c(F)c3)cs2)cc1	-7.66%	
OC(CN=c1sc2ccccc2n1CC(O)COc1ccccc1)COc1ccccc1 (stereo not given)		11.2 µM (active)
COc1ccc(NS(=O)(=O)c2ccc(N3CCOCC3)c(NC(=O)/C=C/C(=O)O)c2)cc1	-1.43%	
COc1ccc(C2=NS(=O)(=O)N(C)C(C(=O)NC(C)c3ccccc3)=C2)cc1 (stereo not given)	-16.6%	
C[C@H]1CN([C@@H](C)CO)C(=O)Cc2cc(NC(=O)Cc3ccccc3)ccc2O[C@H]1CN(C)S(=O)(=O)c1cccs1	-7.75%	
CN(C)C(=O)CCc1ccc2c3c([nH]c2c1)[C@]1(CCc2ccccc2)[C@@H](C(=O)N2CCCCC2)C[C@H](CC(=O)NCCC2=CCCCC2)C(=O)N1CC3	12.1%	
Cc1ccc(S(=O)(=O)N(Cc2cc3ccccc3[nH]c2=O)CC2CCCO2)cc1 (stereo not given)	-14.3%	
Cc1cc(C)n2nc(C(=O)OCC(=O)N(C)CC(=O)Nc3ccc(F)cc3)nc2n1	-0.618%	
COc1ccc(C(=O)N(C)Cc2ccc(OC)c(OC)c2OC)cc1S(=O)(=O)N1CCOCC1	1.42%	
